Screening data: PubChem BioAssay, NMMLSC
Shown are actives, neighbours in structure and some others; about 3.5% of the full set was active somewhere.
Autofluor counter – counter-screen for toxin protease inhibitors: compound fluorescence; fluorescence intensity (no concentration beside the values); compound autofluorescence counterscreen, microsphere flow cytometry; active compounds read high; 360,000 compounds, 3.1% hits; in the data active means fluorescence intensity above about 16000; inconclusive means no clear call, values can overlap the other calls
Anthrax LF prot – anthrax lethal factor protease inhibition; multiplex microsphere protease cleavage assay, LF; inhibition, % at 10 µM; 360,000 compounds, 0.12% hits; AID 588501; further: plate controls were buffer without enzyme for full effect and enzyme alone for no effect
Target sequence (P15917 whole entry, looked up): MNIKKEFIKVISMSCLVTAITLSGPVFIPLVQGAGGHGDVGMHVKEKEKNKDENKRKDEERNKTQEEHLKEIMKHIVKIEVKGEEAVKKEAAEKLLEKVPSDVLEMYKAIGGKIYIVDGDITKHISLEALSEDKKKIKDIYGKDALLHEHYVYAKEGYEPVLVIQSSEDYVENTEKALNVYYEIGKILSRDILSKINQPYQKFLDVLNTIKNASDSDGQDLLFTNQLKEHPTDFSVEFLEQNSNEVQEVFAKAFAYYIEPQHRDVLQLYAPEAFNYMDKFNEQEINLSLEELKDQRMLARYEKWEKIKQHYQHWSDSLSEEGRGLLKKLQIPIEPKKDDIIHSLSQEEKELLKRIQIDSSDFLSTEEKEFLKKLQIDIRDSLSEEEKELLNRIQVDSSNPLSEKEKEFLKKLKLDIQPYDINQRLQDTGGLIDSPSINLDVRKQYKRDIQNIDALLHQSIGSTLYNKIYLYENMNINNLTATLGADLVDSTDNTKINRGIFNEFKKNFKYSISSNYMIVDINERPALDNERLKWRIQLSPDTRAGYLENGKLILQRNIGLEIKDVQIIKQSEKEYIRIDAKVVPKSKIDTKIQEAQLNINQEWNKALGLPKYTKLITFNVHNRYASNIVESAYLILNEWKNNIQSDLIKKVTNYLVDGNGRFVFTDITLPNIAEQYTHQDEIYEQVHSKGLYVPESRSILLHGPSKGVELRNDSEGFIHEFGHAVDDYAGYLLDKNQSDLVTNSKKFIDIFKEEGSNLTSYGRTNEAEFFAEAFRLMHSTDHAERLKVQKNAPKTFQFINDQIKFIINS
BoNT A protease – inhibitors of Botulinum neurotoxin A light chain protease. multiplex microsphere protease substrate cleavage, flow cytometry. 360,000 compounds, 0.17% hits. inhibition, % at 10 µM; further: plate controls were buffer without enzyme for full effect and enzyme alone for no effect
BoNT F protease – blocks Botulinum neurotoxin F light chain protease | inhibition, % at 10 µM | Multiplex microsphere protease cleavage assay, flow cytometry | 360,000 compounds, 0.22% hits; in the data active means inhibition above about 35%, passing the limit was not always enough; inconclusive means no clear call, values can overlap the other calls; further: plate controls were buffer without enzyme for full effect and enzyme alone for no effect
* = called active by the depositor; ? = inconclusive; ! = a repeat was not active. Unless noted, no stated cut-off is given here; in the data, active means inhibition above about 30%; inconclusive means no clear call, values can overlap the other calls; inactive means below that.

SMILES | Autofluor counter | Anthrax LF prot | BoNT A protease | BoNT F protease
Cc1ccc(N2CC(C(=O)Nc3cccnc3)CC2=O)cc1 (centres undefined) | 23113* | 1 | 0 | 2
CCOC(=O)Cc1ccc(Nc2nc(NCc3cccs3)nc3ccsc23)cc1 | 4033 | 9 | 0 | -1
Cn1ccnc1SCC(=O)Nc1cccc(C(F)(F)F)c1 | 9149 | -8 | 1 | 1
COc1ccc(-c2nnc(CSc3nnc(-c4ccncc4)n3C3CCCCC3)o2)cc1OC | 19681* | 0 | ? | -1
C[C@H](CO)N1C[C@H](C)[C@@H](CN(C)C(=O)Nc2ccc(C(F)(F)F)cc2)Oc2c(NS(=O)(=O)c3cn(C)cn3)cccc2C1=O | 2831 | -6 | 1 | -1
O=C(NCC1COCCO1)c1ccc2nc(Cc3cccc(Cl)c3)oc2c1 (centres undefined) | 6176 | 0 | 1 | -1
CC(=O)Nc1ccc(C(=O)N2CCCCC2c2cc(C(=O)Nc3ccccc3Cl)no2)cc1 (centres undefined) | 3357 | -3 | 0 | 0
O=c1cc(-c2ccccc2)oc2c1CCCC2 | 6061 | -3 | -1 | -3
CN(C)c1nc2ccc(OCCN3CCCCC3)cc2s1 | 23663* | 0 | -1 | -1
O=C(CNC(=O)c1cc(-c2ccccc2)nn1-c1ccccc1)Nc1ccccc1Br | 3855 | 0 | 1 | -2
Cc1ccccc1OCCCCCn1ccnc1 | 24874* | 0 | -2 | -4
O=[N+]([O-])c1ccc(S(=O)(=O)N/N=C/c2ccc3c(c2)OCO3)cc1 | 4364 | 3 | 0 | 4
COc1ccc2nc(NCCO)[nH]c2c1 | 2282 | -4 | 1 | 11
O=[N+]([O-])c1ccc(N2CCN(c3ccc(Cl)nn3)CC2)c(Cl)c1 | 20451* | 0 | -2 | -4
COc1ccc(N(C(=O)c2ccn[nH]2)C(C(=O)NC2CCCC2)c2ccc(F)cc2)cc1 (centres undefined) | 4014 | 0 | 1 | -13
Cc1ccc(S(=O)(=O)NCCC(=O)NC2CCCC2)cc1 | 20213* | 1 | ? | 2
CCNS(=O)(=O)c1ccc(NC(=O)Cn2nc(C(F)(F)F)cc2C)cc1 | 2854 | 0 | 0 | -6
CCOC(=O)N1CCC(NC(=O)CSc2cc(=O)n(CC)c3ccccc23)CC1 | 21138* | 4 | 3 | 3
Cc1nnc(N2CCCC(C(=O)NCc3cccc(F)c3)C2)c2nn(-c3ccccc3)c(C)c12 (centres undefined) | 16533* | 4 | -3 | 19
CCCCC(=O)Nc1nc(C)c(C(C)=O)s1 | 6253 | 1 | -2 | -7
COCCN1C[C@@H](CO)O[C@@H](n2cnc3c(NC4CCCC4)ncnc32)C1 | 3637 | 1 | 0 | -1
CC(C)c1ccc(/C=C/c2[nH]c(=O)[nH]c(=O)c2[N+](=O)[O-])cc1 | 3823 | 9 | 0 | 37*
CC1CCCN(C(=O)CCS(=O)(=O)Cc2ccccc2)C1 (centres undefined) | 16402* | -3 | 0 | 2
COc1ccc(C2CC(c3ccccc3)Nc3nc(N)nn32)cc1 (centres undefined) | 10689 | -9 | -2 | 1
CN(C)CCN(C)Cc1c2ccccc2c(CN(C)CCN(C)C)c2ccccc12 | 2999 | -7 | 33* | 3
SMILES | Autofluor counter | Anthrax LF prot | BoNT A protease | BoNT F protease
CN(C)/C=C/C(=O)c1ccc(Cl)cc1 | ? | ? | ? | -7
OC[C@@H]1CN(C2CCCC2)C[C@H](n2cnc3c(NC4CC4)ncnc32)O1 | 4025 | -4 | 0 | -6
c1ccc(-c2nnc3sc(CN4CCC5(CC4)OCCO5)cn23)cc1 | 20544* | 0 | -1 | -1
COCCn1c(CN2CCN(c3ccccc3)CC2)nc2c1c(=O)n(C)c(=O)n2C | 3976 | 0 | 0 | 12
CC1(C(=O)NS(=O)(=O)C2CC2)CCCN(C(=O)c2ccc(C(F)(F)F)cc2)C1 (centres undefined) | 3596 | -4 | 0 | -2
CCOc1ccc(NC(=S)Nc2cc(-c3ccccc3)[nH]n2)cc1 | 19137* | -4 | 1 | -1
CCCc1cc(=O)[nH]c(SCc2ccc(Cl)cc2)n1 | 5803 | -8 | 0 | -3
CC1Cc2ccccc2N1C(=O)CSc1nnc(-c2ccc(S(=O)(=O)N3CCCC3)cc2)o1 (centres undefined) | 20428* | -1 | ? | -4
COc1ccc(NC(=O)COC(=O)C2CCCN2C(=O)OC(C)(C)C)cc1Cl (centres undefined) | 4432 | -1 | -1 | 5
Cc1ccccc1CN1CCN(Cc2ccccc2C(F)(F)F)CC1 | 20858* | -6 | ? | 2
CC(=O)N(CCN(C(C)=O)c1ccccc1)c1ccccc1 | 3766 | -2 | -1 | 10
CCOC(=O)c1ccccc1NC(=O)CSc1nnc(COc2ccccc2C)n1C | 17960* | -1 | ? | 7
CCCCn1nnnc1C1(C)CCC(=O)N1CCc1ccc(OC)c(OC)c1 (centres undefined) | 5063 | -9 | 0 | -2
Cn1c(NCCc2ccncc2)nc2cc(-c3ccccc3)sc2c1=O | 3605 | 2 | 0 | 1
CCOC(=O)C1CCCN(C/C=C/c2ccccc2[N+](=O)[O-])C1 (centres undefined) | 16661* | -7 | 10 | 13
CCN(CC)C(=O)Oc1ccccc1NC(C)=O | 20729* | 0 | ? | -4
CC(C)NC(=O)N(C)C[C@H]1Oc2c(NC(=O)C3CC3)cccc2C(=O)N([C@H](C)CO)C[C@@H]1C | 4008 | 2 | 0 | 6
Nc1nnc(CC2=CCCCC2)s1 | 22203* | -9 | -2 | -3
COc1ccc(Cc2nc3ccc(C(=O)NC(C)c4cn(C)nc4C)cc3o2)cc1 (centres undefined) | 6112 | 0 | 1 | -2
CCCc1cc2c(cc1N(C)S(=O)(=O)c1ccccc1)OCO2 | 3965 | -9 | 1 | 2
O=C(NO)c1cc(OCC(F)(F)F)ccc1OCC(F)(F)F | ? | ? | 0 | 13
CCN(CC)S(=O)(=O)c1ccc(C(=O)NCc2cccs2)cc1 | 21571* | 2 | 1 | -1
Cc1ccc(Cn2cc(CN3CC(N4CCCC4)CS3(=O)=O)nn2)cc1 (centres undefined) | 6069 | 3 | 0 | -2
COc1ccc(S(=O)(=O)Cc2ccc(C(=O)N3CCC4(CC3)OCCO4)o2)cc1 | 19527* | -4 | 1 | 0
O=C(c1ccccc1)N1CCc2ccccc21 | ? | 9 | -1 | 10
SMILES | Autofluor counter | Anthrax LF prot | BoNT A protease | BoNT F protease
O=C(Nc1c(Cl)cc(Cl)cc1C(=O)NCCN1CCOCC1)c1ccc(Cl)cc1Cl | 16191* | 0 | 0 | -1
Cc1cccc(C)c1NC(=O)Cn1c(=O)n(CCCC(=O)NCc2ccco2)c(=O)c2sccc21 | 22217* | 0 | -6 | -7
CCC(C)[C@H](NC(=O)[C@H](Cc1ccccc1)n1c(=O)[nH]c2ccccc2c1=O)C(=O)NCC1CCC(C(=O)O)CC1 (some centres undefined) | 5121 | -10 | 0 | 3
Cc1ccc(NC(=O)CN2C(=O)S/C(=C/c3ccc(-c4cc(C(=O)O)ccc4C)o3)C2=O)cc1C | 16807* | -4 | 0 | -1
CCCc1nc2c(Cl)cc(C(F)(F)F)cn2c1Cc1ccc(OC)cc1C | 5889 | 1 | 4 | -9
CCOC(=O)c1c(CN2CCOCC2)n(C)c2cc(Br)c(O)c(CN(C)C)c12 | 21896*! | -1 | ? | -3
CCOC(=O)c1c(NC(=O)COC(=O)c2ccccn2)sc(C(=O)N(C)C)c1C | ? | 0 | -4 | 1
